These results are taken from ChEMBL document CHEMBL1201862, “PubChem BioAssay data set” (2004).

Structures are written as SMILES. Among all 400,000 compounds or so, about 2,100 (0.53%) were called active. Inconclusive results (about 14%) are left out. How the calls were made is not given here. For the sample, actives were picked, then their nearest neighbours and some compounds at random.

The target in this assay is Ataxin-2 (Homo sapiens) (UniProt Q99700). Briefly: qHTS for Inhibitors of ATXN expression. The assay is classed as functional.
Sequence of Ataxin-2 (Homo sapiens) (Q99700 whole entry): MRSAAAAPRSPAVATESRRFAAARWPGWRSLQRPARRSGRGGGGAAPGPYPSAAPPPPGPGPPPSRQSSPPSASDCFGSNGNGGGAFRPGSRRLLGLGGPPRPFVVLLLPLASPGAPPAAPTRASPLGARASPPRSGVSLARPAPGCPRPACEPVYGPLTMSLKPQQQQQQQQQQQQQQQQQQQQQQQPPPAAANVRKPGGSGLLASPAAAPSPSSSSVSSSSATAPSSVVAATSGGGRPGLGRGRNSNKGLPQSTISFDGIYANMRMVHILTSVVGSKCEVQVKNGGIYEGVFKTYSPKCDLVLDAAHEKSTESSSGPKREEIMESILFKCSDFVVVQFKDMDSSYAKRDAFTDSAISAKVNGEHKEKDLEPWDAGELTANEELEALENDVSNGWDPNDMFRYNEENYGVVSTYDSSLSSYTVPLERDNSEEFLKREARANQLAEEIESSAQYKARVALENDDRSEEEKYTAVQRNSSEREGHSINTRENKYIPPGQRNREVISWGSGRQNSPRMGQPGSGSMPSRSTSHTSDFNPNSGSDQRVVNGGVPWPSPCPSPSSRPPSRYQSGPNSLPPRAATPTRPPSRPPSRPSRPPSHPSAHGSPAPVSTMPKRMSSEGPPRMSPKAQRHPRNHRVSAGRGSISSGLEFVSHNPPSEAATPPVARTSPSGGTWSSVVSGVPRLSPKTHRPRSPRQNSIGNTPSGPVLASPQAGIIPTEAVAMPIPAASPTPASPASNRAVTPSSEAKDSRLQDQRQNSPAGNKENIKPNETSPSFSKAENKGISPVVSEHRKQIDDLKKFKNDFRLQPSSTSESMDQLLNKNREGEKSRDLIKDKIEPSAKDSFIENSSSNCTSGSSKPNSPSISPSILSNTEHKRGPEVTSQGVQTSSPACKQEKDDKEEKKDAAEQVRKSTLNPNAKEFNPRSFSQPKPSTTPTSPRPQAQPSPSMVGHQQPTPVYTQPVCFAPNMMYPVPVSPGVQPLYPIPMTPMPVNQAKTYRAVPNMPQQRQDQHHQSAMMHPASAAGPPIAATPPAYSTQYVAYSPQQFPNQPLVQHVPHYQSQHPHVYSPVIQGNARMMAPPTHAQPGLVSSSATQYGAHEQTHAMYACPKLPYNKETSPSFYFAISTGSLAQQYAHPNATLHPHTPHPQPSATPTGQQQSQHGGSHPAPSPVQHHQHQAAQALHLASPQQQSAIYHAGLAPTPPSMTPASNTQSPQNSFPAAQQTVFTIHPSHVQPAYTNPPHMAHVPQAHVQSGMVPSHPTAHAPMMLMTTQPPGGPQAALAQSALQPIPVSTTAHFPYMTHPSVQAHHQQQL
As for `CCCCC1CCC(C(=O)OC(C)C(=O)Nc2ccc(NC(C)=O)cc2)CC1` (stereo unspecified), the Potency entry was “inactive”.

In the case of `COc1cccc(/C=N/n2nnnc2N)c1`, the Potency entry is “inactive”. Take `Brc1cccc(OCCN2CCc3ccccc3C2)c1`: the Potency result is “inactive”.

For `CCNc1nc2nc3ccc(C)cn3c(=O)c2cc1C(=O)NCC1CCCO1` (stereo unspecified), the Potency entry is “inactive”.

For the compound `COCCCNC(=O)C[S+]([O-])Cc1nc(-c2ccccc2C)oc1C` (stereo unspecified), the Potency result is “inactive”. Consider `COCCn1c(-c2ccc(-c3ccc([N+](=O)[O-])cc3Br)o2)nc2c1c(=O)[nH]c(=O)n2CC(C)C`, for which the Potency result was “inactive”. Consider `COc1cc(OC)c(OC)cc1/C=C1\Oc2cc(OCC(=O)N3Cc4ccccc4C[C@H]3C(=O)O)ccc2C1=O`, for which the Potency entry was “inactive”. Take `O=C1c2cccc(NCCCNCCO)c2C(=O)c2cccc(NCCCNCCO)c21`: the Potency was 15 µM (active). As for `CCOc1ccc(NCc2cccn2-c2nnc(N3CCC(C(=O)NCCCN4CCCCC4CC)CC3)s2)cc1` (stereo unspecified), the Potency was 22.4 µM (active). For `COc1ccccc1Nc1nn2c(=O)c3ccc(C(=O)NCCC4=CCCCC4)cc3nc2s1`, the Potency was 6.31 µM (active). For `CCS(=O)(=O)c1ccc2oc(SCC(=O)NCCc3ccccc3)nc2c1`, the Potency result was “inactive”. In the case of `Cc1ccc(S(=O)(=O)N2CCN(C(=O)c3ccccn3)CC2)cc1`, the Potency entry is “inactive”.

As for `COc1ccccc1[C@H]1C(c2ccccc2)=NN(c2ccccc2)[C@@H]1CO`, the Potency result is “inactive”. With `CCOc1ccc2nc(NCCCNC(=O)c3cc(OC)c(OC)c(OC)c3)c(C#N)cc2c1`, the Potency entry is “inactive”. For `Cc1nc(CS(=O)(=O)c2ccccn2)sc1C(=O)NNC(=O)c1ccc(Cl)cc1` the value was “inactive”; for `Cc1ccc(O)c(Nc2c3ccccc3nc3ccccc23)c1`, “inactive”; for `Cc1nn(Cc2ccccc2)c(Cl)c1/C=N/NC(=O)c1cccnc1`, “inactive”. On to `Cc1ccc(SCc2nn(C)c(Cl)c2C=O)cc1`, for which the Potency result is “inactive”. As to `CC(=O)c1ccc(NS(=O)(=O)c2ccc3c(c2)N(C(C)=O)CCO3)cc1`, the Potency entry is “inactive”.

For `CCOC(=O)c1sc(NC(=O)CCN2CCN(C)CC2)c(C(=O)OCC)c1C`, the Potency entry was “inactive”. The entry for `CCN(c1ccc(N/C=C2/C(=O)N(Cc3ccc(OC)cc3)C(=O)c3ccccc32)cc1)C(C)C` is “inactive”; for `CN[C@H]1C[C@H]2c3[nH]c4ccc(-c5cccc(C)c5)cc4c3CCN2C[C@H]1[C@H](C)O` it is 39.8 µM (active).

For the compound `COc1ccc(Nc2nc(Nc3ccc(OC)cc3OC)nc(N3CCN(C)CC3)n2)c(OC)c1`, the Potency result was “inactive”. In the case of `CCN1C(=O)c2cccc3c(S(=O)(=O)N(C)C)ccc1c23`, the Potency entry is “inactive”. As to `Cc1ccc(NC(=O)c2[nH]cnc2C(=O)NCCCCCNC(=O)OC(C)(C)C)cc1`, the Potency was 39.8 µM (active). For `CCC(C)n1c(=N)c(C(=O)NC2CCCCC2)cc2c(=O)n3cc(C)ccc3nc21` (stereo unspecified), the Potency entry was “inactive”. Regarding `CC(=O)OCCCNc1cc(Sc2nc3ccccc3s2)c2nonc2c1[N+](=O)[O-]`, the Potency is 12.6 µM (active).

Consider `C=CCOc1c(Br)cc(C2C3=C(CCCC3=O)N(C)C3=C2C(=O)CCC3)cc1OCC`, for which the Potency entry is “inactive”. As to `COc1ccc(/N=c2\oc3cc(O)ccc3cc2C(=O)NCC2CCCO2)c(OC)c1` (stereo unspecified), the Potency result was “inactive”. Regarding `CCOc1ccc(C2C(C(=O)Nc3ccccc3)=C(C)N=c3s/c(=C/c4cccc(OCC(=O)O)c4)c(=O)n32)cc1` (stereo unspecified), the Potency result is “inactive”.

`Fc1ccc2cnc(-c3ccccc3)c(-c3cc(C(F)(F)F)cc(C(F)(F)F)c3)c2c1`: the Potency was 35.5 µM (active).

Take `Cc1ccc(NC(=O)CSc2nc3nc(O)cc(O)c3s2)c(Br)c1`: the Potency result is “inactive”. Consider `CC(=O)Oc1ccc2c(c1)O/C(=C\c1ccncc1)C2=O`, for which the Potency entry is “inactive”. For the compound `COc1cc(C(=O)N/N=C/c2sc(N3CCOCC3)nc2-c2ccccc2)cc(OC)c1OC`, the Potency entry is “inactive”.

For the compound `CCOC(=O)c1c(-c2ccc(C)cc2)csc1NC(=O)/C(C#N)=C/c1ccc(O)c(OC)c1`, the Potency result was “inactive”. The entry for `CCOC(=O)c1c(N)n(CCOC(=O)c2cccs2)c2nc3ccccc3nc12` is “inactive”; for `C#CC(=O)N(c1ccc(OC)cc1OC)C(C(=O)NC1CCCC1)c1cccs1` (stereo unspecified) it is 2.12 µM (active).

For the compound `CCCC(=O)OCCNc1cc(Sc2nccn2C)c2nonc2c1[N+](=O)[O-]`, the Potency was 39.8 µM (active). On to `COc1ccc(Cl)cc1NC(=O)CN1C(=O)NC(C)(Cc2ccc(OC)c(OC)c2)C1=O` (stereo unspecified), for which the Potency entry is “inactive”. Regarding `CN(C)c1ccc(/C=C/c2nc3ccccc3s2)cc1`, the Potency result was “inactive”.

For the compound `CCOC(=O)c1c(CC(C)C)csc1/N=C/C1C(=O)CCCC1=O`, the Potency entry was “inactive”. For `O=C(Nc1nc2n(n1)C(c1ccccc1)C=C(c1ccc(Cl)cc1)N2)c1ccco1` (stereo unspecified) the value was “inactive”; for `COc1ccc(CC(=O)NC2CCCc3ccccc32)cc1` (stereo unspecified), “inactive”; for `O=C(Cn1c(SCC(=O)Nc2ccc(F)cc2)nc2ccccc21)NCc1ccccc1Cl`, 39.8 µM (active). Consider `Nc1nnc(-c2cc3ccccc3oc2=O)s1`, for which the Potency result is “inactive”. `CSc1ccc(/C=C/c2ccc3cccc(O)c3n2)cc1`: the Potency entry is “inactive”. For `CC(=O)c1ccccc1NC(=O)c1cc(S(=O)(=O)N2CCOCC2)ccc1N1CCCC1`, the Potency entry was “inactive”. The figure for `COC(=O)c1ccc(NCc2cc(O)ccc2O)cc1O` is 39.8 µM (active). For `COc1ccc(OC)c2cc3ccccc3cc12`, the Potency was 17.8 µM (active). For `CC1CCN(C(=O)c2cc(Cl)ccc2NC(=O)c2ccco2)CC1`, the Potency entry was “inactive”. Take `CCc1cc(CNC(=O)CC2C(=O)NCCN2Cc2ccc(-c3ccccc3)cc2)on1` (stereo unspecified): the Potency is 35.5 µM (active). The figure for `CCN(CC)S(=O)(=O)c1cc(OC)ccc1N=Nc1ccc(O)c2ncccc12` is 10 µM (active); for `OC1=C2C(=Nc3ccccc3SC2c2ccc(C(F)(F)F)cc2)c2ccccc21` (stereo unspecified) it is 31.6 µM (active).

As for `Cn1c(=O)c2nc3ccc(NC(=O)C(F)(F)F)cc3nc2n(C)c1=O`, the Potency entry was “inactive”. With `CCOC(=O)c1c(NC(=O)c2ccc(S(=O)(=O)N(CC(C)C)CC(C)C)cc2)sc2c1CCN(CC)C2`, the Potency entry was “inactive”. In the case of `CCn1nc(NC(C)=O)c2cc3ccc(C)cc3nc21`, the Potency entry is “inactive”. The entry for `Cc1ccc(NC(=O)CSc2nc3ccccc3c(=O)n2CCCC(=O)NCCCN2CCOCC2)cc1` is “inactive”.

On to `CCCN(CCC)Cc1c(C(=O)N/N=C/C(C)=C\c2ccco2)nnn1-c1nonc1N`, for which the Potency is 25.1 µM (active). With `O=C(Cn1sc2ccccc2c1=O)Nc1ccccc1`, the Potency was 39.8 µM (active). As for `CC[C@H](C)/C=C(C)/C=C/C1=CC2=CC(=O)[C@]3(C)OC(=O)[C@@H](C(C)=O)[C@@H]3C2=CO1`, the Potency entry was “inactive”. For the compound `Nc1ccc2c3[nH]c4cc(N)ccc4cc-3nc2c1`, the Potency entry was “inactive”. Turning to `O=C(NCCCCCCCN1CCCCCCC1)C(C1CCCCC1)C1CCCCC1`, the Potency is 21.2 µM (active).

`COc1cc(C2CC(c3c(C)cc(C)nc3O)=NN2c2ccccc2F)cc(OC)c1OC` (stereo unspecified): the Potency entry is “inactive”. For the compound `CN(Cc1ccccc1)C(=O)c1ccc(S(=O)(=O)N(C)c2ccccc2)cc1`, the Potency entry is “inactive”.

On to `Cc1cccc(NC(=O)c2c(C)nn(-c3ccccc3)c2Cl)c1`, for which the Potency result is “inactive”. For the compound `COc1ccc(CN2C(=O)c3cccnc3C2=O)cc1S(=O)(=O)NCc1ccc(C)o1`, the Potency result was “inactive”. For `CCCCCCCCN1C(=O)[C@H](CC(=O)N2CCN(C(=O)c3ccco3)CC2)C[C@@]2(C(=O)OCC)CCCC=C12` the value was 14.1 µM (active). On to `COc1ccc(CC(=O)Nc2sc3c(c2C(=O)Nc2cccc(Cl)c2)CCCCC3)cc1`, for which the Potency is 28.2 µM (active). For the compound `CC(=O)Nc1ccc(CNc2nc(NCCN(C)C)nc3cc(-c4ccccc4)sc23)cc1`, the Potency was 31.6 µM (active). In the case of `COc1ccc(-c2n[nH]c(S)n2)cc1OC`, the Potency result is “inactive”.

Turning to `COc1ccc(CN2C(=O)c3cccnc3C2=O)cc1S(=O)(=O)N1CCOc2ccc(C)cc21`, the Potency result is “inactive”. `Cc1c(C)c2cc(Cl)c(O)c(CN(C)C)c2oc1=O`: the Potency entry was “inactive”. The entry for `NNC(=O)c1cccc(Cn2cc(Br)c([N+](=O)[O-])n2)c1` is “inactive”. Regarding `CC(C)C[C@H]1CNC(=S)N1C[C@H]1CCCN1C[C@H](Cc1ccc(O)cc1)N1C[C@H](Cc2ccc(O)cc2)N(CCc2ccccc2)C1=S`, the Potency is 15.8 µM (active). Turning to `Cc1cc(Cl)ccc1OCC(=O)OCC(=O)Nc1cccnc1Cl`, the Potency entry is “inactive”. As for `CC(C)(C)c1ccc(C2=CC(c3ccccc3F)n3ncnc3N2)cc1` (stereo unspecified), the Potency entry was “inactive”. Take `COc1cc(OC)nc(-n2ncc(Br)c(Br)c2=O)n1`: the Potency was 10.6 µM (active). For `CC(C)(C)OC(=O)NNc1c2ccccc2nc2ccccc12`, the Potency result was “inactive”.

On to `COCCCNC(=O)/C(C#N)=C/c1c(N2CCN(C)CC2)nc2c(C)cccn2c1=O`, for which the Potency result was “inactive”.

Consider `COc1cc2c(C#CCCO)c(-c3ccc(C#N)cc3)oc(=O)c2cc1OC`, for which the Potency entry was “inactive”. Consider `CCN(CC)c1ccc(N=Nc2nc[nH]n2)cc1`, for which the Potency is 10 µM (active). Regarding `N=C(N)N/N=C(\c1ccc(F)cc1)c1ccc(C(F)(F)F)cc1`, the Potency was 5.97 µM (active). Take `NC[C@@H]1O[C@H](C23CC4CC(CC(C4)C2)C3)Cc2c1ccc(O)c2O`: the Potency was 31.6 µM (active).

For `Cn1c(=O)n(CCOc2ccc([N+](=O)[O-])cc2)c2ccccc21`, the Potency entry is “inactive”. As to `CC(=O)NCCNC(=O)c1ccc(Sc2ccccc2)c([N+](=O)[O-])c1`, the Potency result is “inactive”.

In the case of `CCc1ccc(C2=CC(c3cccc(Br)c3)n3nnnc3N2)cc1` (stereo unspecified), the Potency result is “inactive”. As for `COc1ccc(CCC(=O)OCC(=O)Nc2c(C)n(C)n(-c3ccccc3)c2=O)cc1`, the Potency result was “inactive”. On to `COc1ccc(NC(=O)N(C)[C@H]2C[C@H]3c4[nH]c5ccc(-c6ccc(OC)cc6)cc5c4CCN3C[C@H]2[C@H](C)O)cc1`, for which the Potency is 25.1 µM (active). For `OCc1ccccc1-c1ccc2nccn2c1` the value was “inactive”; for `O=C(c1cccc(F)c1)N1CCCC(C(=O)N2CCN(c3ccccc3)CC2)C1` (stereo unspecified), “inactive”. As to `O=C(CSc1nnc(NC(=O)c2ccco2)s1)NCc1ccc2c(c1)OCO2`, the Potency result is “inactive”.

Consider `CCOC(=O)C(C(=O)c1ccccc1)C(c1ccccc1)c1nccc2ccccc12` (stereo unspecified), for which the Potency entry was “inactive”. With `CCOC(=O)N1CCN(S(=O)(=O)c2ccc3c4c(cccc24)C(=O)N3)CC1`, the Potency entry was “inactive”. `CCc1c(C)sc(NC(=O)c2cc(-c3cc(OC)ccc3OC)on2)c1C#N`: the Potency is 22.4 µM (active). Consider `Cc1cc(-c2sccc2Br)nc(-n2cccc2)n1`, for which the Potency entry is “inactive”. For the compound `C=CCC[C@@H](Cc1ccc(F)cc1)C(=O)OC[C@@H](C)NC(=O)[C@H](CC=C)CC(=O)N(CCO)Cc1ccccc1`, the Potency is 39.8 µM (active). In the case of `O=C(COC(=O)/C=C/C(=O)OCC(=O)NC12CC3CC(CC(C3)C1)C2)NC12CC3CC(CC(C3)C1)C2`, the Potency was 31.6 µM (active). With `CCn1c(SC(C)C(=O)Nc2nnc(C)s2)nnc1-c1ccco1` (stereo unspecified), the Potency entry is “inactive”.

For the compound `CN(C)C(=O)COc1ccc2c(-c3ccccc3)cc(=O)oc2c1`, the Potency result was “inactive”. The entry for `Fc1ccccc1N1CC(c2ccccc2)C(c2cccs2)=N1` (stereo unspecified) is “inactive”. For `Cc1cc2nc(-c3ccco3)c(Cc3ccccc3C(F)(F)F)n2c(C)c1Br` the value was 39.8 µM (active); for `Cc1ccc(Cn2c(C(CO)Nc3nc(-c4ccc(F)cc4)cs3)nc3ccccc32)cc1` (stereo unspecified), 25.1 µM (active); for `O=[N+]([O-])c1ccc(NN=C(Oc2ccccc2)c2ccc([N+](=O)[O-])cc2)cc1`, “inactive”. Take `CC1CCN(S(=O)(=O)c2ccc3c4c2CC(=O)N4CC(C)S3)CC1` (stereo unspecified): the Potency is 31.6 µM (active).

Consider `COc1cccc(/C=N/NC(=O)c2ccc(=O)n(C)c2)c1O`, for which the Potency entry was “inactive”. With `O=C1C=CC(=O)N1c1ccc(N2CCCCC2)cc1`, the Potency was 39.8 µM (active).
